Measurements from PubChem BioAssay AID1159580 (chemical genetic matrix, 2015).
Screen size: about 5,500 compounds; about 2,000 (36%) were called active. About 18% were inconclusive and are not listed. No stated cut-off is given here; in the data, active means normalized growth mostly below about 0.91 (no sharp cut-off); inconclusive means no clear call, values can overlap the other calls; inactive means mostly above about 0.92. The list shows a part of the results.

Test: chemical genetic growth profiling, strain panel (AID 1159580);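 further: tested at 20 µM; growth read once vehicle control cultures reached saturation at 30 °C; 1 = growth at the plate median or of vehicle wells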
Conditions: growth OD

Measured: normalized growth

c1ccc2c(CC3=NCCN3)cccc2c1
inactive: S. cerevisiae deletion strains, locus YJR075W, strain HOC1, stronger effect = lower value 1 | S. cerevisiae deletion strains, locus YKL009W, strain mrt4, stronger effect = lower value 1.01 | S. cerevisiae deletion strains, locus YKL068W, stronger effect = lower value 1.01 | S. cerevisiae deletion strains, locus YKL085W, strain MDH1 (second series), stronger effect = lower value 1.02 | S. cerevisiae deletion strains, locus YKL085W, strain MDH1, stronger effect = lower value 1.02 | S. cerevisiae deletion strains, locus YKL160W, strain elf1, stronger effect = lower value 0.984 | S. cerevisiae deletion strains, locus YKL190W, strain CNB1, stronger effect = lower value 1 | S. cerevisiae deletion strains, locus YKR001C, strain vps1, stronger effect = lower value 1.01 | S. cerevisiae deletion strains, locus YKR026C, strain gcn3, stronger effect = lower value 0.984 | S. cerevisiae deletion strains, locus YKR091W, strain srl3, stronger effect = lower value 0.98 | S. cerevisiae deletion strains, locus YLL001W, strain dnm1, stronger effect = lower value 0.986 | S. cerevisiae deletion strains, locus YLL026W, stronger effect = lower value 0.997 | S. cerevisiae deletion strains, locus YLL041C, strain sdh2, stronger effect = lower value 0.972 | S. cerevisiae deletion strains, locus YLR027C, strain aat2, stronger effect = lower value 0.973 | S. cerevisiae deletion strains, locus YLR039C, strain RIC1, stronger effect = lower value 1.04 | S. cerevisiae deletion strains, locus YLR058C, strain SHM2, stronger effect = lower value 1.01 | S. cerevisiae deletion strains, locus YLR102C, strain apc9, stronger effect = lower value 1.02 | S. cerevisiae deletion strains, locus YLR113W, strain HOG1, stronger effect = lower value 0.991 | S. cerevisiae deletion strains, locus YLR221C, strain rsa3, stronger effect = lower value 0.995 | S. cerevisiae deletion strains, locus YLR258W, strain gsy2, stronger effect = lower value 0.991 | S. cerevisiae deletion strains, locus YLR262C, strain YPT6 (second series), stronger effect = lower value 0.97 | S. cerevisiae deletion strains, locus YLR262C, strain YPT6, stronger effect = lower value 1.03 | S. cerevisiae deletion strains, locus YLR268W, strain sec22, stronger effect = lower value 1.02 | S. cerevisiae deletion strains, locus YLR320W, strain mms22, stronger effect = lower value 0.979 | S. cerevisiae deletion strains, locus YLR330W, strain CHS5, stronger effect = lower value 1.01 | S. cerevisiae deletion strains, locus YLR342W, strain FKS1 (second series), stronger effect = lower value 1.03 | S. cerevisiae deletion strains, locus YLR342W, strain FKS1, stronger effect = lower value 0.971 | S. cerevisiae deletion strains, locus YLR357W, strain rsc2, stronger effect = lower value 0.942 | S. cerevisiae deletion strains, locus YLR370C, strain arc18, stronger effect = lower value 0.978 | S. cerevisiae deletion strains, locus YLR371W, strain rom2, stronger effect = lower value 1.04 | S. cerevisiae deletion strains, locus YLR384C, strain iki3, stronger effect = lower value 0.962 | S. cerevisiae deletion strains, locus YLR418C, strain cdc73, stronger effect = lower value 1.02 | S. cerevisiae deletion strains, locus YML016C, strain PPZ1, stronger effect = lower value 1.01 | S. cerevisiae deletion strains, locus YML032C, strain rad52, stronger effect = lower value 1.03 | S. cerevisiae deletion strains, locus YML120C, strain ndi1, stronger effect = lower value 0.977 | S. cerevisiae deletion strains, locus YML124C, strain tub3, stronger effect = lower value 1.02 | S. cerevisiae deletion strains, locus YMR058W, strain fet3, stronger effect = lower value 0.976 | S. cerevisiae deletion strains, locus YMR078C, strain ctf18, stronger effect = lower value 1.02 | S. cerevisiae deletion strains, locus YMR125W, strain sto1, stronger effect = lower value 0.938 | S. cerevisiae deletion strains, locus YMR129W, stronger effect = lower value 0.96 | S. cerevisiae deletion strains, locus YMR205C, strain PFK2, stronger effect = lower value 0.987 | S. cerevisiae deletion strains, locus YMR223W, strain ubp8, stronger effect = lower value 1.01 | S. cerevisiae deletion strains, locus YMR231W, strain pep5, stronger effect = lower value 0.981 | S. cerevisiae deletion strains, locus YMR263W, strain SAP30, stronger effect = lower value 1 | S. cerevisiae deletion strains, locus YMR307W, strain GAS1, stronger effect = lower value 1.01 | S. cerevisiae deletion strains, locus YNL067W, strain RPL9B, stronger effect = lower value 1 | S. cerevisiae deletion strains, locus YNL071W, strain lat1, stronger effect = lower value 0.961 | S. cerevisiae deletion strains, locus YNL128W, strain TEP1, stronger effect = lower value 1.01 | S. cerevisiae deletion strains, locus YNL153C, strain GIM3, stronger effect = lower value 1 | S. cerevisiae deletion strains, locus YNL183C, strain NPR1, stronger effect = lower value 0.957 | S. cerevisiae deletion strains, locus YNL209W, strain ssb2, stronger effect = lower value 0.968 | S. cerevisiae deletion strains, locus YNL233W, strain BNI4, stronger effect = lower value 1.01 | S. cerevisiae deletion strains, locus YNL248C, strain rpa49, stronger effect = lower value 0.963 | S. cerevisiae deletion strains, locus YNL250W, strain rad50, stronger effect = lower value 1.02 | S. cerevisiae deletion strains, locus YNL271C, strain bni1, stronger effect = lower value 1.02 | S. cerevisiae deletion strains, locus YNL298W, strain CLA4, stronger effect = lower value 1.01 | S. cerevisiae deletion strains, locus YNL307C, strain MCK1, stronger effect = lower value 1.03 | S. cerevisiae deletion strains, locus YNL322C, strain KRE1 (second series), stronger effect = lower value 0.958 | S. cerevisiae deletion strains, locus YNL322C, strain KRE1, stronger effect = lower value 1 | S. cerevisiae deletion strains, locus YNR049C, strain mso1, stronger effect = lower value 0.982 | S. cerevisiae deletion strains, locus YNR052C, strain pop2, stronger effect = lower value 1.02 | S. cerevisiae deletion strains, locus YOL006C, strain TOP1, stronger effect = lower value 1.03 | S. cerevisiae deletion strains, locus YOL012C, strain htz1 0.662 | S. cerevisiae deletion strains, locus YOL147C, strain pex11, stronger effect = lower value 1.02 | S. cerevisiae deletion strains, locus YOR001W, strain rrp6, stronger effect = lower value 0.934 | S. cerevisiae deletion strains, locus YOR061W, strain CKA2, stronger effect = lower value 1.01 | S. cerevisiae deletion strains, locus YOR069W, strain VPS5, stronger effect = lower value 1 | S. cerevisiae deletion strains, locus YOR070C, strain gyp1, stronger effect = lower value 1.01 | S. cerevisiae deletion strains, locus YOR080W, strain dia2, stronger effect = lower value 0.965 | S. cerevisiae deletion strains, locus YOR083W, strain WHI5, stronger effect = lower value 0.994 | S. cerevisiae deletion strains, locus YOR106W, strain vam3, stronger effect = lower value 0.97 | S. cerevisiae deletion strains, locus YOR136W, strain idh2, stronger effect = lower value 1.02 | S. cerevisiae deletion strains, locus YOR144C, strain elg1, stronger effect = lower value 1.02 | S. cerevisiae deletion strains, locus YOR184W, strain ser1, stronger effect = lower value 1.02 | S. cerevisiae deletion strains, locus YOR231W, strain MKK1, stronger effect = lower value 1.02 | S. cerevisiae deletion strains, locus YOR265W, strain rbl2, stronger effect = lower value 0.987 | S. cerevisiae deletion strains, locus YOR270C, strain vph1, stronger effect = lower value 0.914 | S. cerevisiae deletion strains, locus YOR290C, strain snf2, stronger effect = lower value 0.984 | S. cerevisiae deletion strains, locus YOR316C, strain cot1, stronger effect = lower value 1.03 | S. cerevisiae deletion strains, locus YPL051W, strain arl3, stronger effect = lower value 0.988 | S. cerevisiae deletion strains, locus YPL055C, strain LGE1, stronger effect = lower value 1.02 | S. cerevisiae deletion strains, locus YPL078C, strain atp4, stronger effect = lower value 0.981 | S. cerevisiae deletion strains, locus YPL106C, strain sse1, stronger effect = lower value 0.968 | S. cerevisiae deletion strains, locus YPL240C, strain hsp82, stronger effect = lower value 0.997 | S. cerevisiae deletion strains, locus YPL241C, strain CIN2, stronger effect = lower value 1 | S. cerevisiae deletion strains, locus YPL256C, strain CLN2, stronger effect = lower value 0.987 | S. cerevisiae deletion strains, locus YPR119W, strain clb2, stronger effect = lower value 1.02 | S. cerevisiae deletion strains, locus YPR141C, strain kar3, stronger effect = lower value 1.03 | S. cerevisiae deletion strains, locus YPR163C, strain tif3, stronger effect = lower value 1.02 | S. cerevisiae deletion strains, locus YPR167C, strain met16, stronger effect = lower value 1.02 | S. cerevisiae deletion strains, strain wtn01, stronger effect = lower value 1.02 | S. cerevisiae strains, strain wild type, stronger effect = lower value 1
